Experiment in all cases: DAPPL (digital affinity profiling via proximity ligation, sequencing); 10 mM Tris-HCl pH 7.5, 50 mM NaCl, 1 mM DTT, 4% glycerol, room temperature, 30 min; GST-TFs on glutathione beads, 16-mer random dsDNA library, 0.1% formaldehyde crosslink after washing; high values mean tight binding
For one experiment, the target named is T1, FLI1 (Homo sapiens, UniProt Q01543 1-452).
T1 sequence: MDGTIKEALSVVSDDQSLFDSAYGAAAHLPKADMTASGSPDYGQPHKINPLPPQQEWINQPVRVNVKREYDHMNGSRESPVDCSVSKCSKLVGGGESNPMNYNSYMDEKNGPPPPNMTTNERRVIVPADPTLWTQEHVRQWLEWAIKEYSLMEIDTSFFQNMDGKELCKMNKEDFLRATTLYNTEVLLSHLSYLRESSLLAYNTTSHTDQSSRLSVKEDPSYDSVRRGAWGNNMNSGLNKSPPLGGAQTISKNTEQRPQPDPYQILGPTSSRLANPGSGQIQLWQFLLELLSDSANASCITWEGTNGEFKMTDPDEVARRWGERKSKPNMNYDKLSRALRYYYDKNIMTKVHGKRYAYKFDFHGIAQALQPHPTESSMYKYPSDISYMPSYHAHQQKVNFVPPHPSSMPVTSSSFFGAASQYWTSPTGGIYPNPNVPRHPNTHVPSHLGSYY
The note with it: protein: recombinant; tags: N-terminal GST; dsDNA, one strand shown. The gist of the method: (§1)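 A tag-only sample was pooled with DNA-barcoded human transcription factors that had been expressed in yeast as GST fusions and captured on glutathione beads. The pools were incubated for 30 min at room temperature with 200 nmole of a random double-stranded 16-mer DNA library in Tris/NaCl/DTT/glycerol buffer, then washed, crosslinked with 0.1% formaldehyde, proximity-ligated (BsaI/T4 ligase, 1 h, 37 °C), PCR-amplified and sequenced on an Illumina NextSeq500. Binding signal is each hexamer's read frequency for a factor divided by its frequency for the tag-only sample.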

In another experiment the target is T2, ELK1 (Homo sapiens, UniProt P19419 1-428).
T2 sequence: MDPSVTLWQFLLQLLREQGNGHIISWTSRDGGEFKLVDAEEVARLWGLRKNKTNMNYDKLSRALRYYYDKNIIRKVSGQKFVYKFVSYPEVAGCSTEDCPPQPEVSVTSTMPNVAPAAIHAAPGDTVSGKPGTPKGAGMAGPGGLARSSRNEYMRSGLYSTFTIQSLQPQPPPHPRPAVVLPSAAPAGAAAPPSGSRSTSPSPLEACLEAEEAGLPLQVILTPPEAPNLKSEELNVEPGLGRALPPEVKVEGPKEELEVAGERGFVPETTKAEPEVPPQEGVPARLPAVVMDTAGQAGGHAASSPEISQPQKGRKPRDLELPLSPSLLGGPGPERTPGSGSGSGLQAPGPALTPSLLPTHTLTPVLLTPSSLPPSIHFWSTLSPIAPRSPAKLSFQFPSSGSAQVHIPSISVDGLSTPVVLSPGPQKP
The following applies: protein: recombinant; tags: N-terminal GST; dsDNA, one strand shown. The gist of the method:
as §1

The next experiment deals with T3, GABPA (Homo sapiens, UniProt Q06546 1-454).
T3 sequence: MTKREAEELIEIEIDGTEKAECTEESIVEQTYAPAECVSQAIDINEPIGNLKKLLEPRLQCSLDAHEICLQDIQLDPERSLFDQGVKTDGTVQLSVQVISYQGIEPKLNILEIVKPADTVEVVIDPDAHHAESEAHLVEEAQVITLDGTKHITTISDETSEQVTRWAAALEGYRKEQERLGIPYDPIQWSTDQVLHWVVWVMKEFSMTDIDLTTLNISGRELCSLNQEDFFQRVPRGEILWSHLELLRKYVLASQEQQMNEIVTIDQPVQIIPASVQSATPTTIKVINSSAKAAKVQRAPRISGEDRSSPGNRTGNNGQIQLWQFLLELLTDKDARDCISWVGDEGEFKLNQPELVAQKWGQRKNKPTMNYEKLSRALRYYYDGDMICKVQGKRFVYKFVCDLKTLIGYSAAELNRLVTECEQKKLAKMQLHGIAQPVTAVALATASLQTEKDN
The note with it: protein: recombinant; tags: N-terminal GST; dsDNA, one strand shown. The gist of the method:
as §1

A further experiment concerns the target T4, ERG (Homo sapiens, UniProt P11308 1-479).
T4 sequence: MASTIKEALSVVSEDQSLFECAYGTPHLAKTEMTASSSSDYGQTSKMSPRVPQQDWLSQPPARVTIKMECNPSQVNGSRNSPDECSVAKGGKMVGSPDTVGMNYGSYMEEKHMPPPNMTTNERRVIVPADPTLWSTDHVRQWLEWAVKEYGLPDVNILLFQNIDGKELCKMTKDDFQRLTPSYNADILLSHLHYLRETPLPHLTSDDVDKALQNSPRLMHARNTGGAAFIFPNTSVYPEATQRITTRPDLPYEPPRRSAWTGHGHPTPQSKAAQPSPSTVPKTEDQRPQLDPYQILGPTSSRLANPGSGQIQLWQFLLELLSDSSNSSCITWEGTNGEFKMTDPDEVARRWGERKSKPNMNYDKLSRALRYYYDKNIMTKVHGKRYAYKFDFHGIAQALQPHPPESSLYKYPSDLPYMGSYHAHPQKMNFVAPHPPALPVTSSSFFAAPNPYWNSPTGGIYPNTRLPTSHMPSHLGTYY
The following applies: protein: recombinant; tags: N-terminal GST; dsDNA, one strand shown. The gist of the method: as §1

Another experiment has as its target ELF1 (Homo sapiens, UniProt P32519 1-619). The following applies: protein: recombinant; tags: N-terminal GST; dsDNA, one strand shown. The gist of the method:
as §1

The target of another experiment is T5, EHF (Homo sapiens, UniProt Q9NZC4 1-300).
T5 sequence: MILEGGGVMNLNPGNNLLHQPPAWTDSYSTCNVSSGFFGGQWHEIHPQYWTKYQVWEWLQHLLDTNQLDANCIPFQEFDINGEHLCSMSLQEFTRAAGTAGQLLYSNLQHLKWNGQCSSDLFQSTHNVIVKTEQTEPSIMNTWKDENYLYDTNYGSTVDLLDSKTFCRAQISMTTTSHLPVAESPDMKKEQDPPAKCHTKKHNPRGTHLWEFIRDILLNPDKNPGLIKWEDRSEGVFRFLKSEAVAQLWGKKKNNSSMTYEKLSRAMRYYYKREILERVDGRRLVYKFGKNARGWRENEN
The note with it: protein: recombinant; tags: N-terminal GST; dsDNA, one strand shown. The gist of the method: as §1

The next experiment has as its target SPI1 (Homo sapiens, UniProt P17947 1-270). The note with it: protein: recombinant; tags: N-terminal GST; dsDNA, one strand shown. The gist of the method: as §1
The target in a further experiment is SPIB (Homo sapiens, UniProt Q01892 1-262). The note with it: protein: recombinant; tags: N-terminal GST; dsDNA, one strand shown. The gist of the method: as §1
For the next experiment, the target named is T6, ELK3 (Homo sapiens, UniProt P41970 1-407).
T6 sequence: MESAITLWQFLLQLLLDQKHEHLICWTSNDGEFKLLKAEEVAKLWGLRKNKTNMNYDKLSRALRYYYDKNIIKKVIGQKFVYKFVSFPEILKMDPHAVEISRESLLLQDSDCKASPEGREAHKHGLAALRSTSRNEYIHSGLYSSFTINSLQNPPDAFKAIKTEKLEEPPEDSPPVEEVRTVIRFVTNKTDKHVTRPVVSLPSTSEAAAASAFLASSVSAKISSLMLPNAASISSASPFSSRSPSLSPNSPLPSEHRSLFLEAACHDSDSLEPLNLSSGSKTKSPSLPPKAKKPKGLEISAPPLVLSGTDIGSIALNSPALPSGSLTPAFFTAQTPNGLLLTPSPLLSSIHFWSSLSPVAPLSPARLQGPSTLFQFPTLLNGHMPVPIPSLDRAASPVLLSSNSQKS
The note with it: protein: recombinant; tags: N-terminal GST; dsDNA, one strand shown. The gist of the method:
as §1

In the next experiment the target is T7, FEV (Homo sapiens, UniProt Q99581 1-238).
T7 sequence: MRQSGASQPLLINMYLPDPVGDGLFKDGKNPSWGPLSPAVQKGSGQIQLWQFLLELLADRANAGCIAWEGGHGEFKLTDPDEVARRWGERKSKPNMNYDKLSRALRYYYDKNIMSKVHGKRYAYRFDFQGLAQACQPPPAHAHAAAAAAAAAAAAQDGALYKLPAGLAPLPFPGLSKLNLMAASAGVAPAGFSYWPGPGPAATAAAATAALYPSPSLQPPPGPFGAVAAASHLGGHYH
The note with it: protein: recombinant; tags: N-terminal GST; dsDNA, one strand shown. The gist of the method: as §1

The target in the next experiment is ETV5 (Homo sapiens, UniProt P41161 1-510). The following applies: protein: recombinant; tags: N-terminal GST; dsDNA, one strand shown. The gist of the method: as §1
A further experiment concerns the target HSF1 (Homo sapiens, UniProt Q00613 1-529). The following applies: protein: recombinant; tags: N-terminal GST; chain copies: 3; dsDNA, one strand shown. The gist of the method:
as §1

In a further experiment the target is T8, SPIC (Homo sapiens, UniProt Q8N5J4 1-248).
T8 sequence: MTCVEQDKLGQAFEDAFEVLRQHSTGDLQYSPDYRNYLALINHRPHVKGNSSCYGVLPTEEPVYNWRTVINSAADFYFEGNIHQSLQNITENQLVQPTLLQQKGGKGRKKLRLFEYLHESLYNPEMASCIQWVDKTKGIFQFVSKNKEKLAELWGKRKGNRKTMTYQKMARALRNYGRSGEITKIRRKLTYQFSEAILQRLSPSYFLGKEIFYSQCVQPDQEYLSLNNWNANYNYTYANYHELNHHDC
The following applies: protein: recombinant; tags: N-terminal GST; dsDNA, one strand shown. The gist of the method:
as §1

Another experiment concerns the target ELF4 (Homo sapiens, UniProt Q99607 1-663). The following applies: protein: recombinant; tags: N-terminal GST; dsDNA, one strand shown. The gist of the method:
as §1

In a further experiment the target is T9, ELK4 (Homo sapiens, UniProt P28324-2 1-405).
T9 sequence: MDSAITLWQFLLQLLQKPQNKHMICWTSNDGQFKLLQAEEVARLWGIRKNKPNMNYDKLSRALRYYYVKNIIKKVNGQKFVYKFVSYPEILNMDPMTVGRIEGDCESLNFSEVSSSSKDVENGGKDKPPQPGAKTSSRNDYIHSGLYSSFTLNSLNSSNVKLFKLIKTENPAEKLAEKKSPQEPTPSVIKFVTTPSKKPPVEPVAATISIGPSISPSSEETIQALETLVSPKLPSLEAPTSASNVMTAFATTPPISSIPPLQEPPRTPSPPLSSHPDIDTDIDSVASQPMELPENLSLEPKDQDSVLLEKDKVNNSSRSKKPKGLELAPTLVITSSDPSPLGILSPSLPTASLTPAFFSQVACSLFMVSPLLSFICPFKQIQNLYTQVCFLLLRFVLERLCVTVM
The following applies: protein: recombinant; tags: N-terminal GST; dsDNA, one strand shown. The gist of the method: as §1

Another experiment concerns the target T10, ETV2 (Homo sapiens, UniProt O00321 1-342).
T10 sequence: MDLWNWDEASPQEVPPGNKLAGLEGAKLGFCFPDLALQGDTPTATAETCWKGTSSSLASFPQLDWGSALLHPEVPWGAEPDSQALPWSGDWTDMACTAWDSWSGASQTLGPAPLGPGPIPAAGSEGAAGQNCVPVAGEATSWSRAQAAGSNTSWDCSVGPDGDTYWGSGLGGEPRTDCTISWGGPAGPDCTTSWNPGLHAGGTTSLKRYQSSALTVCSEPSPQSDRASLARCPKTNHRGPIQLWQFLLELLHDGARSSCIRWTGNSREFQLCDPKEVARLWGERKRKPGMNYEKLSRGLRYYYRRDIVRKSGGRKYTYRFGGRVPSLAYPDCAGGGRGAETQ
The following applies: protein: recombinant; tags: N-terminal GST; dsDNA, one strand shown. The gist of the method:
as §1

For the next experiment, the target named is T11, ELF3 (Homo sapiens, UniProt P78545 1-371).
T11 sequence: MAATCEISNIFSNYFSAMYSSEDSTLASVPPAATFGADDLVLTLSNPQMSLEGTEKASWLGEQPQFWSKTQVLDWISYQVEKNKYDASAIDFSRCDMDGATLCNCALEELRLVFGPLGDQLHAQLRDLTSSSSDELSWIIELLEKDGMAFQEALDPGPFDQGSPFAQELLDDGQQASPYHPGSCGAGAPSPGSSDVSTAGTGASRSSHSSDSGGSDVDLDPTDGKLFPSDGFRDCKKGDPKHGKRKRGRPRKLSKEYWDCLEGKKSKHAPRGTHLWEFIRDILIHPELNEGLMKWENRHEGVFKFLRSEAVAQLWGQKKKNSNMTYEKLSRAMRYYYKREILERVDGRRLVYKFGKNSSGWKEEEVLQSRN
The note with it: protein: recombinant; tags: N-terminal GST; dsDNA, one strand shown. The gist of the method: as §1

Another experiment has as its target CRX (Homo sapiens, UniProt O43186 1-299). The following applies: protein: recombinant; tags: N-terminal GST; dsDNA, one strand shown. The gist of the method: as §1
In another experiment the target is ETV1 (Homo sapiens, UniProt P50549 1-477). The note with it: protein: recombinant; tags: N-terminal GST; dsDNA, one strand shown. The gist of the method:
as §1

Chain of HSF1 (Q00613 whole entry): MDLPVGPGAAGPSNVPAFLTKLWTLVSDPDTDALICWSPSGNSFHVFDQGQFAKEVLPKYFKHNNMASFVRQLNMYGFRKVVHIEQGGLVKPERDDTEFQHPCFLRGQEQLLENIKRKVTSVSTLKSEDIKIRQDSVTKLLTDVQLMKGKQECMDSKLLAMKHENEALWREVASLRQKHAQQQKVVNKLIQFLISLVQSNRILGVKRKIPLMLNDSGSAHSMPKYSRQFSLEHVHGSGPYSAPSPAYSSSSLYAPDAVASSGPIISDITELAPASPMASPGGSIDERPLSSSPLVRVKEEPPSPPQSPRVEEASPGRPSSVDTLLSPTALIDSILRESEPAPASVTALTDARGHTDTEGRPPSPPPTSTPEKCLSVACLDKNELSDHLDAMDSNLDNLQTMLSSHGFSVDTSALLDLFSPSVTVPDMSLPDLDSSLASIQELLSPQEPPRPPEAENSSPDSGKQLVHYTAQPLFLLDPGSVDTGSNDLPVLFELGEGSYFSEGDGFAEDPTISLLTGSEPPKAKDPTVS
Chain of SPIB (Q01892 whole entry): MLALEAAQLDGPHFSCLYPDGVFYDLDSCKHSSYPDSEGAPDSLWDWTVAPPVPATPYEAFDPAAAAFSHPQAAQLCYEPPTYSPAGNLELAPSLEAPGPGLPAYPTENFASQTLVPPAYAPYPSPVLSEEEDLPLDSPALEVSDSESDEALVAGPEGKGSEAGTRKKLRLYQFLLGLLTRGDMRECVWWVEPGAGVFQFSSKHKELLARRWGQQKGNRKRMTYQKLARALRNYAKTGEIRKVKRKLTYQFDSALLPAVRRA
Chain of CRX (O43186 whole entry): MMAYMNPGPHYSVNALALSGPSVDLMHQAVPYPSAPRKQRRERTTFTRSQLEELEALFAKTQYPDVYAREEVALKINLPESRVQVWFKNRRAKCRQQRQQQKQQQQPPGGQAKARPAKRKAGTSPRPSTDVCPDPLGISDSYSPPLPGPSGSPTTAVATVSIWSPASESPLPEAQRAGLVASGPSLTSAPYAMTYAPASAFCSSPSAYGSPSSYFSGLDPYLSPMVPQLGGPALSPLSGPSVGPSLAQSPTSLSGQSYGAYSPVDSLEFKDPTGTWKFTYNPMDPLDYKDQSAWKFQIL
Chain of ETV5 (P41161 whole entry): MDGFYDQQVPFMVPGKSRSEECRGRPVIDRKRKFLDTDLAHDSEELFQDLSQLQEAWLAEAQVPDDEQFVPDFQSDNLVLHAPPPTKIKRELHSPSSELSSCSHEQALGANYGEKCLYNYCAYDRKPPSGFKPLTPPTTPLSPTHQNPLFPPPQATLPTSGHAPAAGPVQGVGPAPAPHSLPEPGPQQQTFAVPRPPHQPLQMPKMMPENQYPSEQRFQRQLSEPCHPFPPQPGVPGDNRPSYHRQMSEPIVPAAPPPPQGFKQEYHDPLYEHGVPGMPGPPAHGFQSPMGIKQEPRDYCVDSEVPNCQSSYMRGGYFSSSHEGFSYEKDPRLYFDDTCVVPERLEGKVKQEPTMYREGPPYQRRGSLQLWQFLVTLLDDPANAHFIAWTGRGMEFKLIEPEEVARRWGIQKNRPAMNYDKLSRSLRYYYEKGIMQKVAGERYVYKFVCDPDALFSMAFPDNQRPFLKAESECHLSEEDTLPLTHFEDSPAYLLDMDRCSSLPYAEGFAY
Chain of ETV1 (P50549 whole entry): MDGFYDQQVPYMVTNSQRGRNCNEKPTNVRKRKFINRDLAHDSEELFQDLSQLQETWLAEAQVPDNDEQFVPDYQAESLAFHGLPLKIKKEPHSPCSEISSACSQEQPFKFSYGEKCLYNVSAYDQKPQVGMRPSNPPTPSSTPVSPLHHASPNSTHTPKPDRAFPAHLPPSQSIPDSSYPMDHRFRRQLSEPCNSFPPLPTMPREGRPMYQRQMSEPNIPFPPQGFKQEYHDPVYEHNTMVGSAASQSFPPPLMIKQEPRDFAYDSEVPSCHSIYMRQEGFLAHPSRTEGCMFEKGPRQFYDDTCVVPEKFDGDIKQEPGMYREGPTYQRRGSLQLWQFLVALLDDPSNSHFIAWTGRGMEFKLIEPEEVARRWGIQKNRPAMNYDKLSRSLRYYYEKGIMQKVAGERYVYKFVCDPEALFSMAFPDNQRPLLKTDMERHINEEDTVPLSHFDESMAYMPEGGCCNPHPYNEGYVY
Chain of ELF1 (P32519 whole entry): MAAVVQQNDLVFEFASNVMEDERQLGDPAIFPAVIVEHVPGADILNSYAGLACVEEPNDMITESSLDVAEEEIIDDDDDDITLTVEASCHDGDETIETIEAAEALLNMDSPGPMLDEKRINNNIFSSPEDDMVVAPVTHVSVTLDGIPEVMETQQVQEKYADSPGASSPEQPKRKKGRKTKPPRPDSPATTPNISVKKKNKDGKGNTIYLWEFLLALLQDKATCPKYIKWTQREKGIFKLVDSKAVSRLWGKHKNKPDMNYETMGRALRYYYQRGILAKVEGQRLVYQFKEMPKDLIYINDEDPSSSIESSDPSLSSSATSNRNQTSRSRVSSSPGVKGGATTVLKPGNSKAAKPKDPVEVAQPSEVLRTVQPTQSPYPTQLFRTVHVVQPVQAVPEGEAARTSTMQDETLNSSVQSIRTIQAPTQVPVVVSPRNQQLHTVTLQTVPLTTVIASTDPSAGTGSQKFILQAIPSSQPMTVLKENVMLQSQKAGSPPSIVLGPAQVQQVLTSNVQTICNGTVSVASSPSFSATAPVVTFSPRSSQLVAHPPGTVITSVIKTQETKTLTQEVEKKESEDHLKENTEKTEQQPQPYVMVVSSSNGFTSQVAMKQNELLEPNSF
Chain of ELF4 (Q99607 whole entry): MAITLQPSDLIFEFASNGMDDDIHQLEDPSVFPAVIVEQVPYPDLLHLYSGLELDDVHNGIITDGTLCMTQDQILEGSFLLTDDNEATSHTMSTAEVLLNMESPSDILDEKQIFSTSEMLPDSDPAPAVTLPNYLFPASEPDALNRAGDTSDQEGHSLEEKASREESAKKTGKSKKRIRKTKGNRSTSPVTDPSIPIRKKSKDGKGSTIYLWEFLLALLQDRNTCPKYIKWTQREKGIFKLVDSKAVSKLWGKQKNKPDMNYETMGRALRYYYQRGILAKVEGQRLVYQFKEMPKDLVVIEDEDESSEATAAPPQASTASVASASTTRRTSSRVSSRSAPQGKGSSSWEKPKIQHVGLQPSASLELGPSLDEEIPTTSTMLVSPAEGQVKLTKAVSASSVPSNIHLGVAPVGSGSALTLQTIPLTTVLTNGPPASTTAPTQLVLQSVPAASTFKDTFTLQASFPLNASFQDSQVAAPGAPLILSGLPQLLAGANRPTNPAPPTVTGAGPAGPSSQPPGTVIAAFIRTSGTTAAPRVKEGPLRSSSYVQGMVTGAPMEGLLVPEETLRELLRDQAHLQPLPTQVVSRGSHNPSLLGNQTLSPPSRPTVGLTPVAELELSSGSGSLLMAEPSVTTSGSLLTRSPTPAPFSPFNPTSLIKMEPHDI

ACTCCT: the binding signal in the experiment with FLI1 is 1.67 fold enrichment (6-mer frequency, TF over GST control); with ELK1, 1.55 fold enrichment (6-mer frequency, TF over GST control); with GABPA it was 1.45 fold enrichment (6-mer frequency, TF over GST control); with ERG, 1.45 fold enrichment (6-mer frequency, TF over GST control); in the experiment with ELF1 it was 1.57 fold enrichment (6-mer frequency, TF over GST control); with EHF, 1.52 fold enrichment (6-mer frequency, TF over GST control). Besides, the binding signal with SPI1 was 1.42 fold enrichment (6-mer frequency, TF over GST control); with SPIB, 1.57 fold enrichment (6-mer frequency, TF over GST control); in the experiment with ELK3, 1.5 fold enrichment (6-mer frequency, TF over GST control); with FEV, 1.47 fold enrichment (6-mer frequency, TF over GST control); with ETV5 it was 1.38 fold enrichment (6-mer frequency, TF over GST control); with HSF1, 1.36 fold enrichment (6-mer frequency, TF over GST control). Besides, the binding signal with SPIC was 1.54 fold enrichment (6-mer frequency, TF over GST control); with ELF4, 1.59 fold enrichment (6-mer frequency, TF over GST control); with ELK4, 1.54 fold enrichment (6-mer frequency, TF over GST control); with ETV2, 1.38 fold enrichment (6-mer frequency, TF over GST control); in the experiment with ELF3, 1.3 fold enrichment (6-mer frequency, TF over GST control); in the experiment with CRX, 1.32 fold enrichment (6-mer frequency, TF over GST control). In addition, the binding signal in the experiment with ETV1 was 1.41 fold enrichment (6-mer frequency, TF over GST control).

(Values after paper PMC7862700, “An all-to-all approach to the identification of sequence-specific readers for epigenetic DNA modifications on cytosine”.)
